In the supplement of paper PMC10849652:
The full data set covers some 7,900 targets. This sample favours those with a hit. About 0.6% of all pairs of compound and target were hits. A number with no mark means an inactive call.

Key:
Assay in all cases: log2 fold change, soluble protein after heating vs DMSO (PISA); higher = thermal stabilisation; K562 cells, 10 uM, 30 min; active = over 0.2 and 3.5 SD of the protein, either way, in both replicates (recomputed)
[1] = compound: COC1=CC=C(C=C1)CN2C=CC3=C2C=C(C=C3)C(=O)NO
Procedure, shortened: (§1)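 Aliquots of K562 cells (2×10^6 cells/mL) treated with 10 μM compound for 30 min were heated for 3 min over 48°C-58°C. After pooling and extraction in PBS with 0.5% NP-40 at 4°C, soluble protein from a 21,000xg, 90 min spin was quantified by TMTpro 16plex LC-MS/MS with channel sums equalised. Thermal stability is expressed against control samples, from duplicates, as a log2 fold change.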

[2] = compound: CON(C)C(=O)N1N=C(c2cc(F)ccc2F)S[C@@]1(CCCN)c1ccccc1 [filanesib]
Procedure, shortened: as §1

[3] = compound: CO[C@H]1C[C@@H]2CC[C@@H](C)[C@@](O)(O2)C(=O)C(=O)N2CCCC[C@H]2C(=O)O[C@H]([C@H](C)C[C@@H]2CC[C@H](n3cnnn3)[C@H](OC)C2)CC(=O)[C@H](C)/C=C(\C)[C@@H](O)[C@@H](OC)C(=O)[C@H](C)C[C@H](C)/C=C/C=C/C=C/1C [zotarolimus]
Procedure, shortened: as §1

[4] = compound: COc1cc(C(=O)O)ccc1NC(=O)[C@@H]1N[C@@H](CC(C)(C)C)[C@](C#N)(c2ccc(Cl)cc2F)[C@H]1c1cccc(Cl)c1F [idasanutlin]
Procedure, shortened: as §1

[5] = compound: COc1cc(Nc2ncc3c(n2)-c2ccc(Cl)cc2C(c2c(F)cccc2OC)=NC3)ccc1C(=O)O [alisertib]
Procedure, shortened: as §1

[6] = compound: COc1cc2nc(-c3cc(F)ccc3O)nc(N[C@@H]3CNC[C@H]3C(C)(C)O)c2cc1OC
Procedure, shortened: as §1

[7] = compound: COc1cc2ncnc(Nc3ccc(F)c(Cl)c3)c2cc1OCCCN1CCOCC1 [gefitinib]
Procedure, shortened: as §1

[8] = compound: COc1cccc2cc(-c3nc([C@H]4CC[C@H](C(=O)O)CC4)n4ncnc(N)c34)[nH]c12
Procedure, shortened: as §1

[9] = compound: CS(=O)(=O)CCNCc1ccc(-c2ccc3ncnc(Nc4ccc(OCc5cccc(F)c5)c(Cl)c4)c3c2)o1 [lapatinib]
Procedure, shortened: as §1

[10] = compound: CS(=O)(=O)N1CCN(Cc2cc3nc(-c4cccc5[nH]ncc45)nc(N4CCOCC4)c3s2)CC1 [pictilisib]
Procedure, shortened: as §1

[11] = compound: CS(=O)(=O)c1ccc(-c2cnc(N)c(C(=O)Nc3ccccc3)n2)cc1
Procedure, shortened: as §1

[12] = compound: C[C@@H](Oc1cc(-c2cnn(C3CCNCC3)c2)cnc1N)c1c(Cl)ccc(F)c1Cl [crizotinib]
Procedure, shortened: as §1

[13] = compound: C[C@@H]1COCCN1C2=NC(=NC(=C2)C3(CC3)S(=O)(=O)C)C4=C5C=CNC5=CC=C4
Procedure, shortened: as §1

[14] = compound: C[C@H](C1=CC=C(C=C1)C(=O)NC2=C3C=CNC3=NC=C2)N
Procedure, shortened: as §1

[15] = compound: C[C@H](Nc1ncnc2nc[nH]c12)c1cc2cccc(Cl)c2c(=O)n1-c1ccccc1 [duvelisib]
Procedure, shortened: as §1

[16] = compound: Cc1cc(Nc2cc(CN3CCOCC3)c3nc(C)c(Cc4ccc(Cl)cc4F)n3n2)n[nH]1 [gandotinib]
Procedure, shortened: as §1

[17] = compound: Cc1cc(Nc2cc(N3CCN(C)CC3)nc(Sc3ccc(NC(=O)C4CC4)cc3)n2)n[nH]1 [tozasertib]
Procedure, shortened: as §1

[18] = compound: Cc1cc(SCc2sc(-c3ccc(C(F)(F)F)cc3)nc2C)ccc1OCC(=O)O
Procedure, shortened: as §1

[19] = compound: Cc1ccc(-n2nc(C(C)(C)C)cc2NC(=O)Nc2ccc(OCCN3CCOCC3)c3ccccc23)cc1 [doramapimod]
Procedure, shortened: as §1

[20] = compound: Cc1ccc(C(=O)N(CCCN)[C@@H](c2nc3cc(Cl)ccc3c(=O)n2Cc2ccccc2)C(C)C)cc1 [ispinesib]
Procedure, shortened: as §1

Sequence of UniProt Q86WA8 (Q86WA8 whole entry, looked up): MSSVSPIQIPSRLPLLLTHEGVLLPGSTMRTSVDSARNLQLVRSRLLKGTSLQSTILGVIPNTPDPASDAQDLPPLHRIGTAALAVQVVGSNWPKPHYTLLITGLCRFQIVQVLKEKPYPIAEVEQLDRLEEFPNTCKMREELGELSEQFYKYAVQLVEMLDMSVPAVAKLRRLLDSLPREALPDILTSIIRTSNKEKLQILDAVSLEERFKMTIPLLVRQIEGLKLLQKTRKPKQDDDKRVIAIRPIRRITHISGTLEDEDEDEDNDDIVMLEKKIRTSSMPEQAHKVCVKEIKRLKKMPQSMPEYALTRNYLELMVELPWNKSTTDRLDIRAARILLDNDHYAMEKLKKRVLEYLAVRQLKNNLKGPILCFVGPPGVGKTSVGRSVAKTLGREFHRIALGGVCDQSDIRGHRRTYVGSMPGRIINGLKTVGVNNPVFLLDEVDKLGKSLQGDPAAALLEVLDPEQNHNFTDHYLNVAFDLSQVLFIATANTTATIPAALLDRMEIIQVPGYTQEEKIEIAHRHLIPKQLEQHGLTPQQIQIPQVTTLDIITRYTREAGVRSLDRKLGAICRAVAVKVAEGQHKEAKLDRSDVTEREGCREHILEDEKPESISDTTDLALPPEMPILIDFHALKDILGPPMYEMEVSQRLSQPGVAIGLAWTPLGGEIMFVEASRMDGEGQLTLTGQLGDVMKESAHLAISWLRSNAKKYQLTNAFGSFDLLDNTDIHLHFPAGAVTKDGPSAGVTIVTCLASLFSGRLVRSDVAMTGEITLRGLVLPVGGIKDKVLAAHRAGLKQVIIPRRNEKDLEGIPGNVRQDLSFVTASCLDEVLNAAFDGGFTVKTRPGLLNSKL
Sequence of UniProt Q16891 (Q16891 whole entry, looked up): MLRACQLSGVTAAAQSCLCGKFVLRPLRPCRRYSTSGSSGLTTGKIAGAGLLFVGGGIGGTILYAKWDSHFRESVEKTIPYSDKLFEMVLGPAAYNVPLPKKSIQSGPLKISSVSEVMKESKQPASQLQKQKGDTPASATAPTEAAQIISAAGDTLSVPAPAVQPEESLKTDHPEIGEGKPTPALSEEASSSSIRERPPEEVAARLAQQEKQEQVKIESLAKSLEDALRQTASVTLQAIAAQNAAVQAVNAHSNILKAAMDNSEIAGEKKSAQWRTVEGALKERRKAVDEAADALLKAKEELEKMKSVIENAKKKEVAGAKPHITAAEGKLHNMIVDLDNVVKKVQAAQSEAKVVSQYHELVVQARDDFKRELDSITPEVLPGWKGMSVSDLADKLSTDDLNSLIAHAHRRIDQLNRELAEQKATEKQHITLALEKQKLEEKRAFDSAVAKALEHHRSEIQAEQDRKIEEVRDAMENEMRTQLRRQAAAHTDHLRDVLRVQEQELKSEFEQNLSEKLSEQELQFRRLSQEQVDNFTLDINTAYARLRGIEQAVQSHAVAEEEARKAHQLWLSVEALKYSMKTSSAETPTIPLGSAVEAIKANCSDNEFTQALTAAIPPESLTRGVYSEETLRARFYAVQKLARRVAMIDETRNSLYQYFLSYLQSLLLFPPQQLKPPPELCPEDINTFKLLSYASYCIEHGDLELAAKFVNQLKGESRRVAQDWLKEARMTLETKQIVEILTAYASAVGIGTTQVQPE
Sequence of UniProt P23276 (P23276 whole entry, looked up): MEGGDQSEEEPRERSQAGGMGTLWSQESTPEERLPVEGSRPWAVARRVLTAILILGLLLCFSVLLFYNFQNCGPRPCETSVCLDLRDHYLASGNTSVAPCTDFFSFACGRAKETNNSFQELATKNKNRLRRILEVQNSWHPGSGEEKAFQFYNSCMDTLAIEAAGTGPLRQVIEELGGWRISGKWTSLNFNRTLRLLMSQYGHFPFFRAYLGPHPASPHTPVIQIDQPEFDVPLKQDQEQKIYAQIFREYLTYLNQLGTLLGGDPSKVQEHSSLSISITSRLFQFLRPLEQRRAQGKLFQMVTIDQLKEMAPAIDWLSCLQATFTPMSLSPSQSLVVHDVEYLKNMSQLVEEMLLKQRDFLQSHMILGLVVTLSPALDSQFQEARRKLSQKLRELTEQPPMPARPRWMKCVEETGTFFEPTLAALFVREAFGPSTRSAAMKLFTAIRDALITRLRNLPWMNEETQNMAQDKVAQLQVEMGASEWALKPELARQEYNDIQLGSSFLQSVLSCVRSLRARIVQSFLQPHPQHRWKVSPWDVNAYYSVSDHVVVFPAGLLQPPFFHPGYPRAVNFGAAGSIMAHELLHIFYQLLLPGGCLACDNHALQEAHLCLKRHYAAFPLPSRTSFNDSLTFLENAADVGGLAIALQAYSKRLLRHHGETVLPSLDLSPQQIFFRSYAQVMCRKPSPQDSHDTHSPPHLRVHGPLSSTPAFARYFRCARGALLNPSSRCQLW
Sequence of UniProt P29966 (P29966 whole entry, looked up): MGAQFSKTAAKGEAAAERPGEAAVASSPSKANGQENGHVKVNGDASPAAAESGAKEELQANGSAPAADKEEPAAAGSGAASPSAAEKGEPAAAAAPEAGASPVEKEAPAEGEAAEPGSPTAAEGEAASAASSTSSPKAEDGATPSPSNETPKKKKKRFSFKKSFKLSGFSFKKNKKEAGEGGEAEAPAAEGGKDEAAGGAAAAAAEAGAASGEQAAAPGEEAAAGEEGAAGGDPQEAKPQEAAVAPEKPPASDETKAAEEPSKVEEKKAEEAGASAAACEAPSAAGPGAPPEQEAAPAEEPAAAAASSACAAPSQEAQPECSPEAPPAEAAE
Sequence of UniProt Q7L2J0 (Q7L2J0 whole entry, looked up): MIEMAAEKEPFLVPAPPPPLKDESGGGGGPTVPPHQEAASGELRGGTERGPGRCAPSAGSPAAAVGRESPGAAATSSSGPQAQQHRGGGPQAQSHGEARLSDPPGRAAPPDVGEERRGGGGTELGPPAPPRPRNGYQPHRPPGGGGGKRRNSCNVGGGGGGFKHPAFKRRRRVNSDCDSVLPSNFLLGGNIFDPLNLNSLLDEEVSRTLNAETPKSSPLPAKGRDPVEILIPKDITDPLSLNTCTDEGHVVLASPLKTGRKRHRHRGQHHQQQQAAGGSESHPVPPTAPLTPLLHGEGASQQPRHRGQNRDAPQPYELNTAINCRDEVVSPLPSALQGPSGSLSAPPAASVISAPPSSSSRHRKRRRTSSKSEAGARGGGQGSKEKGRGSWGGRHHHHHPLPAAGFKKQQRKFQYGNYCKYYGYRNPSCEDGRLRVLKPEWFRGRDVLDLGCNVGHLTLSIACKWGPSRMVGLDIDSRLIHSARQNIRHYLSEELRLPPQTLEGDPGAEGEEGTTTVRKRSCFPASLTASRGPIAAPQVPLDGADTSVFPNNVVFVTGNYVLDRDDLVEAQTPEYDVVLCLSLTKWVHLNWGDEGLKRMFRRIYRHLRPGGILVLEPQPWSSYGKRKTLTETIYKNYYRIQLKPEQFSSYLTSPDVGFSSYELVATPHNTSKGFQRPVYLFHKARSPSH
Sequence of UniProt Q13422 (Q13422 whole entry, looked up): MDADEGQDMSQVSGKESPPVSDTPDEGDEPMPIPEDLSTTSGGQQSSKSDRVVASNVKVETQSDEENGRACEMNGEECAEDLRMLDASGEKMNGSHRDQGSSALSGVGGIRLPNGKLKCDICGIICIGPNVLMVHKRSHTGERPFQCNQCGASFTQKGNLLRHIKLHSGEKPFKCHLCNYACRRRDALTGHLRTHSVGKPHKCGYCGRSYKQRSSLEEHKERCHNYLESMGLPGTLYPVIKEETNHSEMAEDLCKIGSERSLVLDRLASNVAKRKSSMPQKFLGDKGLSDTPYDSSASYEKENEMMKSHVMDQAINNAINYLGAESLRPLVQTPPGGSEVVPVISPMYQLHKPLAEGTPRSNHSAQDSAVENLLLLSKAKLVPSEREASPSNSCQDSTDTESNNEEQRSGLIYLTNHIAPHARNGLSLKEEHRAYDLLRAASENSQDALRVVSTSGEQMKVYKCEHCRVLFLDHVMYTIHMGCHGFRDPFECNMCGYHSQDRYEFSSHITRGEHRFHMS
Sequence of UniProt O95232 (O95232 whole entry, looked up): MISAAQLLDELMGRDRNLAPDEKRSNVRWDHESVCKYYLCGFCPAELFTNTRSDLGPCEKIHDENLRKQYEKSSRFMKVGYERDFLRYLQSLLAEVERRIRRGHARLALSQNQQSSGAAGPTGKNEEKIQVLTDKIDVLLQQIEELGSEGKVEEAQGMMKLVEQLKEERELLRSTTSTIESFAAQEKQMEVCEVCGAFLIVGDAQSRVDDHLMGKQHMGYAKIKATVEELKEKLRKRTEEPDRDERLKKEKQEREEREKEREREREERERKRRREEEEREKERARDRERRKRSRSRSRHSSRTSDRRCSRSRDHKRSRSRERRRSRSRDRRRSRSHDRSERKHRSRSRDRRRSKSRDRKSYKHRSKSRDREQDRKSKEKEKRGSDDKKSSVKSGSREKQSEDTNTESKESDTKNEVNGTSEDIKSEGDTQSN

| Target | log2 fold change [1] | log2 fold change [2] | log2 fold change [3] | log2 fold change [4] | log2 fold change [5] | log2 fold change [6] | log2 fold change [7] | log2 fold change [8] | log2 fold change [9] | log2 fold change [10] | log2 fold change [11] | log2 fold change [12] | log2 fold change [13] | log2 fold change [14] | log2 fold change [15] | log2 fold change [16] | log2 fold change [17] | log2 fold change [18] | log2 fold change [19] | log2 fold change [20] |
| --- | --- | --- | --- | --- | --- | --- | --- | --- | --- | --- | --- | --- | --- | --- | --- | --- | --- | --- | --- | --- |
| LUC7L3 (UniProt O95232) | 0.106 | 0.083 | 0.003 | 0.031 | -0.009 | 0.021 | -0.04 | 0.011 | 0.045 | 0.011 | -0.001 | -0.045 | -0.022 | -0.219 (active) | -0.001 | 0.065 | 0.011 | 0.02 | 0 | 0.099 |
| MEPCE (UniProt Q7L2J0) | -0.706 (active) | 0.042 | 0.042 | 0.036 | -0.093 | -0.167 | 0.078 | 0.013 | 0.102 | -0.013 | -0.006 | 0.111 | 0.03 | -0.005 | -0.005 | -0.051 | 0.094 | 0.04 | -0.22 | -0.065 |
| LRBA, A0A494BZW2 | 0.006 | -0.136 | -0.127 | -0.207 | 0.001 | 0.453 | -0.026 | 0.046 | -0.097 | 0.095 | 0.013 | -0.053 | 0.114 | 0.104 | -0.057 | 0.041 | -0.055 | -0.004 | 0.036 | -0.182 |
| LONP2 (UniProt Q86WA8) | -0.002 | -0.019 | -0.02 | -0.177 | -0.115 | 0.375 | 0.129 | 0.015 | 0.1 | -0.041 | -0.004 | 0.072 | 0.026 | 0.113 | -0.017 | 0.017 | 0.073 | -0.094 | 0.073 | 0.092 |
| MARCKS (UniProt P29966) | 0.108 | 0.004 | 0.001 | 0.062 | 0.006 | -0.016 | -0.003 | 0.069 | 0.019 | -0.225 | 0.022 | 0.198 | -0.042 | -0.191 | 0.006 | 0.234 | -0.068 | 0.025 | 0 | -0.031 |
| IMMT isoform 4 (UniProt Q16891) | -0.008 | -0.122 | -0.007 | -0.082 | -0.049 | -0.146 | -0.005 | 0.013 | -0.047 | 0.005 | 0.017 | -0.102 | 0.084 | -0.012 | 0.019 | -0.093 | 0.002 | 0 | -0.014 | -0.202 |
| KEL (UniProt P23276) | -0.042 | 0.034 | -0.043 | 0.055 | 0.177 | -0.015 | 0.07 | 0.176 | -0.078 | 0.194 | 0.002 | 0.084 | -0.048 | -0.07 | 0.015 | -0.341 | -0.01 | 0.019 | 0.028 | 0.047 |
| IKZF1 (UniProt Q13422) | -0.045 | -0.136 | 0.004 | 0.037 | -0.019 | 0.01 | 0.128 | 0.039 | -0.041 | 0.026 | -0.065 | -0.048 | 0.008 | -0.069 | 0.111 | -0.038 | -0.078 | 0.039 | -0.016 | -0.186 |
